Data as given in PubChem BioAssay AID1878 (Sanford-Burnham Center for Chemical Genomics, 2009).
The whole screen tested about 1,000 compounds, of which about 200 (20%) were called active. These entries were drawn from the full list. Entries with a potency or affinity are not part of this list. Values without a mark were called inactive. No stated cut-off is given here; in the data, active means inhibition above about 55%; inactive means the rest.

Target: Dual specificity protein phosphatase 3 (Homo sapiens) (UniProt P51452)
Experiment: VHR1 phosphatase inhibitors, biochemical (AID 1878)
Conditions: recombinant VHR phosphatase, fluorogenic substrate; at 13.3 µM; hits give high values

Chain of Dual specificity protein phosphatase 3 (Homo sapiens) (P51452 whole entry, looked up): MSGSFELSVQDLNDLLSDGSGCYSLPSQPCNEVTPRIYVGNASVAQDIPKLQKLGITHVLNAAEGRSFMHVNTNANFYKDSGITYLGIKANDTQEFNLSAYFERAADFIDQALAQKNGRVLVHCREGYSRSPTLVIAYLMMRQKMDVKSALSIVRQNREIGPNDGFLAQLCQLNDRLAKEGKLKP

| SMILES | inhibition |
| --- | --- |
| Cc1nn(CC(=O)NCCCN2CCCCC2C)c(=O)c2cccn12 (configuration not stated) | -5.4% |
| O=C(N=C1SC2CS(=O)(=O)CC2N1c1ccc(F)cc1F)C1CC1 (configuration not stated) | -8.3% |
| CCN(CC)CCC(=O)N1c2ccccc2CCc2ccc(NC(=O)OC(C)C)cc21 | 3.9% |
| N#Cc1c(-c2cccs2)nc(SCC(=O)c2ccc(Br)cc2)[nH]c1=O | 95.4% (active) |
| CC(C)(C)CN1CCC(Oc2cccc(C(=O)N3CCNC(=O)C3(C)C)c2)CC1 | 6.9% |
| C=CCNC(=O)c1ccc(CN2CCC(Cc3ccccc3)CC2)cc1 | -11.1% |
| COc1ccccc1-c1cc(C(=O)Nc2cccnc2Cl)no1 | 12.2% |
| Cc1c(C(=O)N2CCCCC2)c(S(=O)(=O)N2CCN(c3ccc(F)cc3)CC2)c(C)n1C | -7% |
| CC1CCN(Cc2nnnn2CCCC(=O)N(C)C(C)c2ccccn2)CC1 (configuration not stated) | 7.9% |
| CCOc1ccccc1NC(=O)c1nnn(CC(=O)Nc2ccc3c(c2)OCO3)c1N | -0.3% |
| Cc1cccc(NC(=O)CN2C(=O)S/C(=C\c3cccn3-c3cccc(C(=O)O)c3)C2=O)c1 | 75.6% (active) |
| CCc1c(C)nc2c(-c3ccccc3)c(-c3ccccc3)[nH]n2c1=O | 1.4% |
| O=C(Cn1ncc2c([nH]c3ccccc32)c1=O)N1CCOCC1 | 16.5% |
| O=C(CN1CCCCC1)N/N=C/c1cccc(Cl)c1 | -9.7% |
| C/C(=N\NC(=O)C(=O)Nc1ccc(C)c(Cl)c1)c1ccncc1 | 91.6% (active) |
| CC1Sc2ccc(S(=O)(=O)CCC(=O)N(C)Cc3ccco3)cc2NC1=O (configuration not stated) | -2.5% |
| CC1CCN(CCNC(=O)C2CCCN(c3ncnc4c3nc3n4CCCCC3)C2)CC1 (configuration not stated) | 7.1% |
| CN(C(=O)c1ccc(COc2ccccc2Cl)o1)c1ccccc1 | 15% |
| CCOC(=O)CN(C)Cc1cn[nH]c1-c1ccc2cc(OC)ccc2c1 | 4% |
| CC(=O)NCCc1nc2cc(NC(=O)c3ccc([N+](=O)[O-])cc3)ccc2n1C | -5.3% |
| CCOc1ccc(C(=O)N2CCC3(CC2)NCCc2[nH]cnc23)cc1OCC | -1.8% |
| N=C1/C(=C\c2ccc(-c3ccc(C(=O)O)cc3)o2)C(=O)N=C2SC=C(c3ccccc3)N12 | 97.1% (active) |
| CC(C)(C)OC(=O)NCC1CCN(S(=O)(=O)Cc2ccccc2)CC1 | -7.1% |

| SMILES | inhibition |
| --- | --- |
| COc1cccc(C2NC(=O)CCC2[N+](=O)[O-])c1OC (configuration not stated) | 3.9% |
| CC(C)OCCCNC(=S)Nc1ccc(S(N)(=O)=O)cc1 | 54.9% (active) |
| CC(C)c1nn2c(=O)cc(COc3cccc(NC(=O)c4ccco4)c3)nc2s1 | 10.3% |
| COc1ccc(C(=O)CCC(=O)Nc2ccc(N3CCCCC3)cc2)cc1OC | -1.2% |
| CC(C)NC(=O)CN1C(=O)CSc2ccc(S(=O)(=O)N3CCCC3)cc21 | 15.9% |
| Cc1ccc2nc(NC(=O)CCCc3nc4ccccc4s3)sc2c1 | -0.6% |
| COc1ccc2c(c1)c(=O)oc1c(C)c(OCc3cc(C(=O)O)oc3C)ccc12 | 40.3% |
| CC(C)(C)c1ccc2c(c1)OC(C(=O)N/N=C\c1ccc[nH]1)CO2 (configuration not stated) | 6.8% |
| CC1CCCN(CCCNS(=O)(=O)c2ccc3c(c2)CCN3C(=O)C2CC2)C1 (configuration not stated) | -6.7% |
| Cc1cc(=O)oc2cc(OC(C)C(=O)NCCc3ccc(S(N)(=O)=O)cc3)ccc12 (configuration not stated) | -4.7% |
| Nc1ccc2c(c1Cl)C(=O)c1ccc(N)c(Cl)c1C2=O | 99.8% (active) |
| COc1ccc(S(=O)(=O)N2CCCC(C(=O)NCC3CCCO3)C2)cc1C (configuration not stated) | -4.1% |
| CCC(C(=O)NCCCN1CCN(C)CC1)n1nc(C)n2c(cc3occc32)c1=O (configuration not stated) | -10.7% |
| Fc1ccccc1/C=N/n1c(C2CCCCC2)n[nH]c1=S | 7.2% |
| O=c1[nH]c(=O)c2nc3c4ccccc4c4ccccc4c3nc2[nH]1 | 80.4% (active) |
| CCN1CCN(CC(=O)Nc2nc3ccc(C)cc3s2)CC1 | -5.5% |
| COc1ccc(OC)c(NC(=O)Cc2coc3ccc4ccccc4c23)c1 | -4.5% |
| Cc1cc(-n2c(SCC(=O)NCCC3=CCCCC3)nc3n[nH]c(C)c3c2=N)ccc1Cl | 15.1% |
| Cn1c(SCC(=O)Nc2ccc(N3CCOCC3)cc2)nnc1-c1ccco1 | 1% |
| O=C(CSc1nc2ncccc2[nH]1)NCc1ccco1 | 17.8% |
| COc1cc(NC(=O)CCc2nnc3ccc(N4CCCCC4)nn23)cc(OC)c1OC | -6.5% |
| O=C(O)c1ccc(N2C(=O)/C(=C/c3ccc(-c4ccc([N+](=O)[O-])cc4)o3)C=C2c2ccccc2)cc1 | 99% (active) |
| CSCCNC(=O)c1ccc2nc(Cc3ccccc3F)oc2c1 | -8.6% |

| SMILES | inhibition |
| --- | --- |
| Nc1c2c(nc3c1CCCC3)CCCC2 (tested in a mixture with another compound) | -12.1% |
| COc1cccc(NC(=O)CCc2nc(-c3cccs3)no2)c1 | 11.2% |
| Cc1cccc(CC(=O)Nc2cccnc2)c1 | -5.3% |
| CC(=O)c1cccc(OCc2cc(C(=O)N3CC4C[C@@H]5CC3C[C@H](C4)C5)no2)c1 | 21.3% |
| COc1ccc(CN(C)Cc2c(O)ccc3ccccc23)cc1 | -9% |
| CCN(C(=O)c1ccc(S(=O)(=O)N(C)C)cc1)C(C)C(=O)Nc1ccc(C)cc1 (configuration not stated) | 5.9% |
| CCOC(=O)CCNC(=O)N1CCC(CCC(=O)NCc2ccc(F)cc2)CC1 | -0.1% |
| CCOc1ccc(C(=S)N2CCCC2)c(OCC)c1 | -7.2% |
| CCCCNC(=O)NNC(=O)C1CC1(c1ccccc1)c1ccccc1 (configuration not stated) | 9.1% |
| CC(=O)N1CC(=O)Nc2ccc(F)cc2C1c1ccccc1 (configuration not stated) | 32.3% |
| O=C(O)CCN1C(=O)/C(=C/c2cn(-c3ccccc3)nc2-c2cccs2)SC1=S | 98% (active) |
| Cn1c(=O)oc2cc(S(=O)(=O)NCCC(=O)NCc3ccccc3Cl)ccc21 | 14.6% |
| Cc1ccccc1-n1c(SCC(=O)Nc2ccccc2Cl)nc2n[nH]c(C)c2c1=N | -7.4% |
| O=[N+]([O-])c1ccc(-c2nnc(S)n2-c2ccccc2)cc1 | -5.8% |
| Cc1ccc(N2C(=O)CC(N3CCN(S(=O)(=O)c4ccccc4)CC3)C2=O)c(C)c1 (configuration not stated) | -2.4% |
| O=C(N/N=C/c1cccc([N+](=O)[O-])c1)c1cc2c(ccc3ccccc32)o1 | 98% (active) |
| Cc1ccc(N(C(=O)c2snc(C(N)=O)c2N)C(CC(C)C)C(=O)NC2CCCC2)cc1 (configuration not stated) | 0.9% |
| CCC1CCCCN1CCCNC(=O)CNC(=O)c1nn(-c2ccc(OC)c(Cl)c2)c(=O)c2ccccc12 (configuration not stated) | -5.3% |
| CCn1cc(CCC(=O)NCCN2CCOCC2)c2ccccc21 | -13.7% |
| CC1CCCCN1CCCNC(=O)Cn1c(=O)c2cccn2c2ccccc21 (configuration not stated) | -1.3% |
| Cn1cc(CN2CCCCC2C(=O)Nc2ccc(-n3cccn3)cc2)cn1 (configuration not stated) | 10.3% |
| COC(=O)C1=NN(C(=O)c2ccccc2)C(O)(c2ccc([N+](=O)[O-])cc2)C1 (configuration not stated) | -7.4% |
| Cn1c(/C=C/c2ccc(Cl)cc2Cl)c([N+](=O)[O-])c(=O)n(C)c1=O | 20.2% |

| SMILES | inhibition |
| --- | --- |
| CCCCCCN1CC(=O)N2Cc3[nH]c4ccccc4c3C[C@H]2C1=O | 11.5% |
| CC(=O)c1ccc(OCC(=O)N2CCCC(Nc3ccc(C)c(C)c3)C2)cc1 (configuration not stated) | 3.2% |
| CN(C)CCN(Cc1ccccc1)C(=O)C1CCN(c2ncnc3c2nc2n3CCCCC2)CC1 | -3.7% |
| N#Cc1ccc(OS(=O)(=O)c2ccc(-c3ccon3)s2)cc1 | 1.6% |
| CC(C)c1ccc(N2C(=NC(=O)C3CCCO3)SC3CS(=O)(=O)CC32)cc1 (configuration not stated) | 11.9% |
| CCOc1cccc(CN2CCCC(N3CCc4ccccc4C3)C2)c1O (configuration not stated) | -11% |
| COc1ccccc1Nc1nn2c(=O)c3ccc(C(=O)NCc4cccnc4)cc3nc2s1 | 97.1% (active) |
| COc1cccc(CC(NC(C)=O)C(=O)NC2CCN(C(=O)c3ccc(Cl)cc3)CC2)c1 (configuration not stated) | 0.6% |
| Cc1ccc(-n2cccc2/C=C2\C(=N)N3N=C(c4ccco4)SC3=NC2=O)cc1 | 98.9% (active) |
| O=C(O)Cn1nc2c3c(cccc3c1=O)-c1ccccc1-2 | -3.4% |
| C/C(=N\NC(=O)c1ccc(OC2OCCOC2Oc2ccc(C(=O)N/N=C(\C)c3ccncc3)cc2)cc1)c1ccncc1 (configuration not stated) | 92.7% (active) |
| Cc1ccc(CSc2nnc(-c3ccco3)n2N)cc1 | 3.5% |
| CCCN1C2CCCC1CC(NC(=O)c1ccccc1OC)C2 (configuration not stated) | -6.6% |
| O=C(Nc1c(C(=O)N2CCC(N3CCCCC3)CC2)oc2ccccc12)c1ccc(F)cc1 | -2.2% |
| COc1ccc(N(C(=O)c2snc(C(N)=O)c2N)C(C(=O)NC2CCCC2)c2ccc(F)cc2)c(OC)c1 (configuration not stated) | -0.8% |
| O=C(Nc1cccc(Cl)c1)OCCOc1ccccc1 | -0.9% |
| CC(=O)c1ccc(S(=O)(=O)Nc2ccc(N3CCOCC3)cc2)cc1 | -2% |
| Nc1cc(=O)[nH]c(SCC(=O)Nc2ccc(Oc3ccccc3)cc2)n1 | -5% |
| COc1ccc(OCC(O)CN(CC(O)COc2ccc(OC)cc2)c2cccc(O)c2)cc1 (configuration not stated) | 3.9% |
| C[C@]1(CO)CCC[C@@]2(C)C1CC[C@@H](CO)[C@@H]2CCc1ccoc1 (some centres not stated) | -0.3% |
| CCCCN1C(=O)/C(=C2\SC(N3CCOCC3)=NC2=O)c2ccccc21 | 1.9% |
| C/C=C/c1ccc(OCC(O)CNCCc2ccc(OC)cc2)c(OC)c1 (configuration not stated) | 11.7% |
| COc1cc(-c2c(NC(=O)c3ccco3)oc3ccccc3c2=O)cc(OC)c1OC | -9.9% |
